Experimental findings from PubChem BioAssay (NCI) are described below.

The panel holds about 83,000 compounds, 20% with a hit somewhere; the sample as a whole holds those more often.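 For each line, cells grew in 96-well plates with the test compound present at a single concentration for 48 hours.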 A number with no mark means an inactive call. Activity calls are given as the source filed them. The calls were made as follows: active = growth percent below 10; inactive = the rest.

Among the test systems are HCT-15 colon; HT29 colon; SNB-75 CNS; SNB-19 CNS; U251 CNS; PC-3 prostate; SK-MEL-5 melanoma; UACC-62 melanoma; LOX IMVI melanoma; SK-MEL-28 melanoma; SK-MEL-2 melanoma; EKVX NSCLC; SN12C renal; UO-31 renal; TK-10 renal; ACHN renal; A498 renal; CCRF-CEM leukemia; MOLT-4 leukemia; SR leukemia.
Common to all, as to experiment: NCI-60 one-dose screen, 48 h (100 = growth as untreated, 0 = no growth, -100 = all killed)
Conditions in all cases: 10 µM unless noted

`C#CCN1C(=O)c2ccccc2N(CC#C)C12CCN(Cc1cn(CC(=O)Nc3ccccc3C(N)=O)nn1)CC2`: the growth is 86.8% with HCT-15 colon; 85.1% with HT29 colon; 78.3% in the test on SNB-75 CNS; 90.5% with SNB-19 CNS; 97.2% with U251 CNS; 83.7% in the test on PC-3 prostate. For the same compound, the growth is 76.9% in the test on SK-MEL-5 melanoma; 74.3% in the test with UACC-62 melanoma; 87% in the test on LOX IMVI melanoma; 93.4% in the test on SK-MEL-28 melanoma; 98.8% in the test on SK-MEL-2 melanoma; 78.6% with EKVX NSCLC. For the same compound, the growth was 88.9% with SN12C renal; 59.3% in the test with UO-31 renal; 82.8% in the test on TK-10 renal; 92.5% in the test on ACHN renal; 75.8% in the test on A498 renal; 84.3% in the test with CCRF-CEM leukemia. The growth is 83.2% in the test with MOLT-4 leukemia and 64.6% with SR leukemia.
For the compound `Nc1c(C(=O)Nc2ccccn2)sc2nc3c(cc12)C(=O)CCC3`, the growth in the test on HCT-15 colon was 28.5%; in the test with HT29 colon, 12.4%; in the test on SNB-75 CNS, 8.84% (active); in the test on SNB-19 CNS it was 28.2%; in the test with U251 CNS, 29.5%; in the test with PC-3 prostate, 37.9%. In addition, the growth was 17.1% with SK-MEL-5 melanoma; 34.9% with UACC-62 melanoma; 44.4% in the test with LOX IMVI melanoma; 56.4% in the test on SK-MEL-28 melanoma; 32.9% with SK-MEL-2 melanoma; 34.4% in the test with EKVX NSCLC. Further, the growth is 43.6% with SN12C renal; 59.3% in the test on UO-31 renal; 64.2% with TK-10 renal; 59.5% in the test with ACHN renal; 2.05% (active) in the test with A498 renal; 47.9% in the test on CCRF-CEM leukemia. In addition, the growth was 69.7% in the test on MOLT-4 leukemia and 40.6% with SR leukemia.
As for `COc1ccc(-c2cc(-c3nnc(SCC(=O)Nc4ccc(C(C)=O)cc4)o3)c3ccccc3n2)cc1`, the growth is 23.3% in the test with HCT-15 colon; 38.9% with HT29 colon; -5.55% (active) in the test on SNB-75 CNS; 13.8% with SNB-19 CNS; -68.6% (active) in the test on U251 CNS; 6.81% (active) with PC-3 prostate. Besides, the growth was 5.12% (active) with SK-MEL-5 melanoma; 25.8% in the test with UACC-62 melanoma; 4.15% (active) in the test on LOX IMVI melanoma; 42.7% with SK-MEL-28 melanoma; 40.1% in the test on SK-MEL-2 melanoma; 23.2% in the test with EKVX NSCLC. Besides, the growth in the test with SN12C renal is -40.5% (active); with UO-31 renal, -70.7% (active); with TK-10 renal, -28.8% (active); in the test on ACHN renal, -11.6% (active); in the test on A498 renal it was 18.3%; with CCRF-CEM leukemia, 32.7%. In addition, the growth in the test on MOLT-4 leukemia was 23%; in the test on SR leukemia it was -19.5% (active).
`COc1ccc2oc(=O)cc(-c3nc4ccc(N)cc4[nH]3)c2c1`: the growth in the test with HCT-15 colon was 97.7%; in the test with HT29 colon it was 97.3%; in the test on SNB-75 CNS, 53.6%; with SNB-19 CNS, 90.9%; in the test with U251 CNS it was 86.2%; in the test with PC-3 prostate, 81.1%. Also, the growth in the test on SK-MEL-5 melanoma was 81.5%; in the test with UACC-62 melanoma it was 91.5%; in the test with LOX IMVI melanoma, 78.6%; with SK-MEL-28 melanoma it was 111%; in the test on SK-MEL-2 melanoma it was 89.5%; in the test with EKVX NSCLC, 82.2%. In addition, the growth with SN12C renal is 92.4%; with UO-31 renal, 44.9%; in the test with TK-10 renal, 96.5%; with ACHN renal it was 79.9%; with A498 renal it was 61.5%; with CCRF-CEM leukemia, 108%. Besides, the growth in the test with MOLT-4 leukemia was 73.4%; in the test with SR leukemia it was 76.1%.
Take `CC(=O)ON1CCCC(P(=O)(OCOC(=O)C(C)(C)C)OCOC(=O)C(C)(C)C)C1=O` (stereo not given): the growth was 3.57% (active) in the test with HCT-15 colon; -4.49% (active) in the test with HT29 colon; 25.4% in the test with SNB-75 CNS; -7.66% (active) in the test with SNB-19 CNS; -8.95% (active) in the test with U251 CNS; 17.7% with PC-3 prostate. In addition, the growth was -55.7% (active) with SK-MEL-5 melanoma; -64.7% (active) in the test with UACC-62 melanoma; 9.18% (active) in the test with LOX IMVI melanoma; -46.9% (active) in the test with SK-MEL-28 melanoma; 9.04% (active) in the test with SK-MEL-2 melanoma; 9.78% (active) in the test on EKVX NSCLC. For the same compound, the growth is -1.1% (active) in the test with SN12C renal; -8.25% (active) in the test on UO-31 renal; 1.68% (active) in the test on TK-10 renal; 6.57% (active) in the test with ACHN renal; -8.06% (active) in the test on A498 renal; -7.6% (active) with CCRF-CEM leukemia. Further, the values for the growth in the test with MOLT-4 leukemia and with SR leukemia were -25.4% (active) and -22.3% (active), respectively.
For the compound `C=C(C)[C@@H]1CC[C@]2(C(=O)O)CC[C@]3(C)[C@H](CC[C@@H]4[C@@]5(C)C[C@@H](CC#Cc6ccc(Cl)cc6)C(=O)C(C)(C)[C@@H]5CC[C@]43C)[C@@H]12`, the growth in the test on HCT-15 colon is 45.5%; in the test with HT29 colon, 30.1%; with SNB-75 CNS, 70%; in the test with SNB-19 CNS, 54%; in the test with U251 CNS it was 28.1%; in the test on PC-3 prostate it was 25.9%. For the same compound, the growth with SK-MEL-5 melanoma was 51.8%; with UACC-62 melanoma, -20.2% (active); in the test with LOX IMVI melanoma it was 59.6%; in the test with SK-MEL-28 melanoma, -23.1% (active); with SK-MEL-2 melanoma, -18.9% (active); with EKVX NSCLC, 40%. For the same compound, the growth in the test with SN12C renal was 27.8%; in the test on UO-31 renal it was 60.5%; in the test with TK-10 renal it was 59.7%; in the test on ACHN renal, 48.2%; in the test with A498 renal, -15.1% (active); with CCRF-CEM leukemia, 27.9%. For the same compound, the results for the growth with MOLT-4 leukemia and in the test on SR leukemia were 26.7% and 49.9%, respectively.
Take `C=C1C(=O)O[C@H]2[C@H]1CC/C(COC(=O)c1cccnc1)=C\CC[C@@]1(C)O[C@@H]21`: the growth was 34.4% in the test on HCT-15 colon; 33.5% in the test on HT29 colon; 83.4% in the test with SNB-75 CNS; 90.2% in the test on SNB-19 CNS; 88.5% in the test with U251 CNS; 66.1% in the test with PC-3 prostate. Besides, the growth in the test on SK-MEL-5 melanoma was 88.9%; in the test with UACC-62 melanoma, 69.5%; with LOX IMVI melanoma, 75%; with SK-MEL-28 melanoma it was 89%; in the test with SK-MEL-2 melanoma, 88.3%; in the test on EKVX NSCLC, 71.8%. The growth with SN12C renal was 51.8%; in the test on UO-31 renal, 69.9%; with TK-10 renal, 63.1%; with ACHN renal it was 45.2%; in the test on A498 renal it was 102%; in the test with CCRF-CEM leukemia, 3.51% (active). For the same compound, the results for the growth in the test with MOLT-4 leukemia and in the test with SR leukemia were 71.5% and 21%, respectively.
Turning to `O=C(Nc1nc2ccc(C(F)(F)F)cc2s1)c1cc(Cl)ccc1O`, the growth in the test with HCT-15 colon is 7.56% (active); in the test on HT29 colon it was -18% (active); with SNB-75 CNS, 16.8%; in the test on SNB-19 CNS it was 20.5%; in the test with U251 CNS, 8.44% (active); in the test with PC-3 prostate it was 7.15% (active). Moreover, the growth in the test on SK-MEL-5 melanoma was -46.1% (active); in the test on UACC-62 melanoma, 13.3%; in the test with LOX IMVI melanoma, 5.71% (active); in the test on SK-MEL-28 melanoma, 26.6%; in the test on SK-MEL-2 melanoma, -11.4% (active); in the test with EKVX NSCLC, -1.23% (active). Further, the growth was 9.78% (active) with SN12C renal; 7.2% (active) in the test with UO-31 renal; 4.94% (active) in the test on TK-10 renal; 2.6% (active) in the test on ACHN renal; -26.8% (active) in the test on A498 renal; 15% in the test on CCRF-CEM leukemia. The growth with MOLT-4 leukemia was 1.46% (active); with SR leukemia it was 0.767% (active).
